This passage reports growth inhibition results from PubChem BioAssay (NCI).

Experiment [1] in a line: NCI Yeast Anticancer Drug Screen. Data for the rad50 strain (AID 155).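 Note: 0% = growth of vehicle-only cultures of the same strain.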 The following applies: S. cerevisiae rad50 strain growth inhibition, hits give high values. The procedure, abridged: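 Genetically altered yeast (DNA repair pathway); compound treatment; growth inhibition vs vehicle ctrl.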
Experiment [2] is described as follows: NCI Yeast Anticancer Drug Screen. Data for the mec2-1 strain (AID 157). The following applies: S. cerevisiae mec2-1 strain, hits give high values. The procedure, abridged: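 Using mec2-1 yeast: add compound, measure growth, express inhibition versus vehicle-treated cultures.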
Experiment [3] can be described thus: NCI Yeast Anticancer Drug Screen. Data for the sgs1 mgt1 strain (AID 161).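 Note: 0% = growth of cultures given vehicle only.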 The following applies: S. cerevisiae sgs1 mgt1 strain, hits give high values. The procedure, abridged: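 Compounds are added to genetically altered yeast, and growth is compared with cultures given vehicle alone to give percent inhibition.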
A short description of experiment [4]: NCI Yeast Anticancer Drug Screen. Data for the cln2 rad14 strain (AID 165).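 Note: 0% = growth equal to vehicle treated cultures.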 The following applies: S. cerevisiae cln2 rad14 strain, hits give high values. The procedure, abridged: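 Yeast strain cln2 rad14, bearing defects in cell cycle control and DNA repair, serves as the test system; values reflect growth inhibition compared with vehicle.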
Experiment [5] is described as follows: NCI Yeast Anticancer Drug Screen. Data for the bub3 strain (AID 167). The following applies: S. cerevisiae bub3 mutant strain, hits give high values. The essentials: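 Yeast carrying a defined mutation is treated with each compound, and growth is compared with that of vehicle-exposed cells to give inhibition.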
A short description of experiment [6]: NCI Yeast Anticancer Drug Screen. Data for the mlh1 rad18 strain (AID 175). The following applies: S. cerevisiae mlh1 rad18 strain growth inhibition, hits give high values. The procedure, abridged:
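Steps: expose repair-defective yeast to compound; measure growth; express inhibition against vehicle-treated controls.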

Where [7] appears, read: at 5.0 µM (retest, dose inferred, filed as 0.5).
Setting [8] is: at 50.0 µM (retest, dose inferred, filed as 5.0).

Compounds without any hit were thinned out: in the full panel of roughly 79,000, 15% have a hit. Values without a mark were called inactive. Activity calls are given as the source filed them. Cut-off read from the data, not from the text of the source: active = growth inhibition above about 70%; inactive = the rest.

As for `COc1cc([N+](=O)[O-])c2ncccc2c1[N+](=O)[O-]`, the growth inhibition in experiment [1] (setting [7]) is -1%; in experiment [1] (setting [8]) it was 23%; in experiment [1] (at 50.0 µM), 85% (active); in experiment [2] (setting [7]), -5%; in experiment [2] (setting [8]), 13%; in experiment [2] (at 50.0 µM) it was 52.4%. The growth inhibition in experiment [3] (setting [7]) was -2%; in experiment [3] (setting [8]), 26%; in experiment [3] (at 50.0 µM), 74.5% (active); in experiment [4] (setting [7]) it was -5%; in experiment [4] (setting [8]) it was -9%; in experiment [4] (at 50.0 µM) it was 53.6%. Also, the growth inhibition in experiment [5] (setting [7]) is -11%; in experiment [5] (setting [8]), 12%; in experiment [5] (at 50.0 µM) it was 39.4%; in experiment [6] (setting [7]) it was 13%; in experiment [6] (setting [8]), 45%; in experiment [6] (at 50.0 µM), 93.6% (active).

Consider `CCO[C@@H]([CH2][Hg][Cl])[C@](C)([CH2][Hg][Cl])OCC`, for which the growth inhibition in experiment [1] (setting [7]) is 99% (active); in experiment [1] (setting [8]) it was 99% (active); in experiment [1] (at 50.0 µM), 99.4% (active); in experiment [2] (setting [7]) it was 99% (active); in experiment [2] (setting [8]) it was 99% (active); in experiment [2] (at 50.0 µM), 99.6% (active). For the same molecule, the growth inhibition in experiment [3] (setting [7]) is 99% (active); in experiment [3] (setting [8]), 99% (active); in experiment [3] (at 50.0 µM), 99.5% (active); in experiment [4] (setting [7]) it was 98% (active); in experiment [4] (setting [8]), 99% (active); in experiment [4] (at 50.0 µM) it was 99.3% (active). In addition, the growth inhibition is 99% (active) in experiment [5] (setting [7]); 99% (active) in experiment [5] (setting [8]); 99.3% (active) in experiment [5] (at 50.0 µM); 99% (active) in experiment [6] (setting [7]); 99% (active) in experiment [6] (setting [8]); 99.3% (active) in experiment [6] (at 50.0 µM).

On to `O=Cc1ccccc1O.O=Cc1ccccc1O.[O]=[Mo]=[O]`, for which the growth inhibition was 5% in experiment [1] (setting [7]); 29% in experiment [1] (setting [8]); 11.8% in experiment [1] (at 50.0 µM); -1% in experiment [2] (setting [7]); 36% in experiment [2] (setting [8]); 3.65% in experiment [2] (at 50.0 µM). The growth inhibition in experiment [3] (setting [7]) was 8%; in experiment [3] (setting [8]), 41%; in experiment [3] (at 50.0 µM), 8.2%; in experiment [4] (setting [7]) it was -7%; in experiment [4] (setting [8]) it was 16%; in experiment [4] (at 50.0 µM), 42%. The growth inhibition was -3% in experiment [5] (setting [7]); 34% in experiment [5] (setting [8]); -5.6% in experiment [5] (at 50.0 µM); 2% in experiment [6] (setting [7]); 46% in experiment [6] (setting [8]); 2.45% in experiment [6] (at 50.0 µM).

For the molecule `O=c1[nH]c2ccccc2n1C1CCN(CCCC(c2ccc(F)cc2)c2ccc(F)cc2)CC1`, the growth inhibition in experiment [1] (setting [7]) is -10%; in experiment [1] (setting [8]), 34%; in experiment [1] (at 50.0 µM), -14.8%; in experiment [2] (setting [7]) it was 12%; in experiment [2] (setting [8]), 11%; in experiment [2] (at 50.0 µM), -11.4%. The growth inhibition is 4% in experiment [3] (setting [7]); 83% (active) in experiment [3] (setting [8]); 48.7% in experiment [3] (at 50.0 µM); -7% in experiment [4] (setting [7]); -4% in experiment [4] (setting [8]); -24% in experiment [4] (at 50.0 µM). For the same molecule, the growth inhibition was -2% in experiment [5] (setting [7]); 10% in experiment [5] (setting [8]); 72.9% (active) in experiment [5] (at 50.0 µM); 14% in experiment [6] (setting [7]); 92% (active) in experiment [6] (setting [8]); 63.8% in experiment [6] (at 50.0 µM).

For the molecule `O=c1c2ccccc2[nH]c(=S)n1-c1cccc(C(F)(F)F)c1`, the growth inhibition in experiment [1] (setting [7]) was 65%; in experiment [1] (setting [8]) it was 69%; in experiment [1] (at 50.0 µM) it was 72.2% (active); in experiment [2] (setting [7]), 49%; in experiment [2] (setting [8]) it was 59%; in experiment [2] (at 50.0 µM), 76.3% (active). The growth inhibition in experiment [3] (setting [7]) was 55%; in experiment [3] (setting [8]), 59%; in experiment [3] (at 50.0 µM), 77% (active); in experiment [4] (setting [7]), 52%; in experiment [4] (setting [8]) it was 48%; in experiment [4] (at 50.0 µM), 61.7%. Besides, the growth inhibition in experiment [5] (setting [7]) was 71% (active); in experiment [5] (setting [8]), 77% (active); in experiment [5] (at 50.0 µM), 77.7% (active); in experiment [6] (setting [7]), 79% (active); in experiment [6] (setting [8]) it was 81% (active); in experiment [6] (at 50.0 µM) it was 69.2%.

In the case of `CC(C)c1ccc(C(C)C)c(C(=O)CN2CCOCC2)c1`, the growth inhibition in experiment [1] (setting [7]) was 4%; in experiment [1] (setting [8]) it was 13%; in experiment [1] (at 50.0 µM), 41.1%; in experiment [2] (setting [7]) it was 8%; in experiment [2] (setting [8]), 34%; in experiment [2] (at 50.0 µM) it was 34.8%. Further, the growth inhibition in experiment [3] (setting [7]) was 3%; in experiment [3] (setting [8]) it was 19%; in experiment [3] (at 50.0 µM), 42.6%; in experiment [4] (setting [7]), -1%; in experiment [4] (setting [8]), 2%; in experiment [4] (at 50.0 µM), -3.3%. The growth inhibition was 3% in experiment [5] (setting [7]); 17% in experiment [5] (setting [8]); 97.8% (active) in experiment [5] (at 50.0 µM); 5% in experiment [6] (setting [7]); 20% in experiment [6] (setting [8]); 35.4% in experiment [6] (at 50.0 µM).

With `COc1cc(/C=C/[N+](=O)[O-])c(OC)cc1Br`, the growth inhibition was 44% in experiment [1] (setting [7]); 58% in experiment [1] (setting [8]); 59.9% in experiment [1] (at 50.0 µM); 27% in experiment [2] (setting [7]); 45% in experiment [2] (setting [8]); 83.3% (active) in experiment [2] (at 50.0 µM). The growth inhibition is 15% in experiment [3] (setting [7]); 87% (active) in experiment [3] (setting [8]); 87% (active) in experiment [3] (at 50.0 µM); 37% in experiment [4] (setting [7]); 25% in experiment [4] (setting [8]); 73% (active) in experiment [4] (at 50.0 µM). Moreover, the growth inhibition in experiment [5] (setting [7]) is 24%; in experiment [5] (setting [8]), 75% (active); in experiment [5] (at 50.0 µM), 88.2% (active); in experiment [6] (setting [7]), 38%; in experiment [6] (setting [8]), 40%; in experiment [6] (at 50.0 µM), 89.2% (active).

On to `O=[N+]([O-])/C=C\C(Cl)(Cl)Cl`, for which the growth inhibition is 74% (active) in experiment [1] (setting [7]); 99% (active) in experiment [1] (setting [8]); 91.7% (active) in experiment [1] (at 50.0 µM); 72% (active) in experiment [2] (setting [7]); 99% (active) in experiment [2] (setting [8]); 92.7% (active) in experiment [2] (at 50.0 µM). The growth inhibition is 73% (active) in experiment [3] (setting [7]); 99% (active) in experiment [3] (setting [8]); 92.2% (active) in experiment [3] (at 50.0 µM); 82% (active) in experiment [4] (setting [7]); 99% (active) in experiment [4] (setting [8]); 91.5% (active) in experiment [4] (at 50.0 µM). Further, the growth inhibition is 92% (active) in experiment [5] (setting [7]); 99% (active) in experiment [5] (setting [8]); 90.5% (active) in experiment [5] (at 50.0 µM); 74% (active) in experiment [6] (setting [7]); 99% (active) in experiment [6] (setting [8]); 91.3% (active) in experiment [6] (at 50.0 µM).

Turning to `CN1CCN(c2ccc3nc(-c4ccc5nc(CCCc6ccc(N(CCCl)CCCl)cc6)[nH]c5c4)[nH]c3c2)CC1`, the growth inhibition in experiment [1] (setting [7]) is 98% (active); in experiment [1] (setting [8]), 98% (active); in experiment [1] (at 50.0 µM), 90.5% (active); in experiment [2] (setting [7]), 99% (active); in experiment [2] (setting [8]), 99% (active); in experiment [2] (at 50.0 µM), 90.8% (active). For the same molecule, the growth inhibition in experiment [3] (setting [7]) is 100% (active); in experiment [3] (setting [8]) it was 99% (active); in experiment [3] (at 50.0 µM) it was 92.2% (active); in experiment [4] (setting [7]) it was 97% (active); in experiment [4] (setting [8]), 99% (active); in experiment [4] (at 50.0 µM) it was 91% (active). The growth inhibition in experiment [5] (setting [7]) was 99% (active); in experiment [5] (setting [8]), 99% (active); in experiment [5] (at 50.0 µM), 91.7% (active); in experiment [6] (setting [7]), 98% (active); in experiment [6] (setting [8]), 98% (active); in experiment [6] (at 50.0 µM) it was 89.5% (active).
